RORgamma inh: inhibitors of mouse ROR gamma transcriptional activity. P51450. Drosophila S2 Gal4-RORgamma UAS-luciferase reporter, 20 h. Potency, µM (series often up to 53.6 µM), without a hit: at the top dose activity change, negative = inhibition, actives largely listed as inhibitors. 310,000 tested, 5.4% active; further: on the % scale 0 is the no-effect control and ±100 the full control effect; nearly all actives have a fitted effect of over 60% in size
Target sequence (P51450 whole entry, looked up, the tested form may be a part): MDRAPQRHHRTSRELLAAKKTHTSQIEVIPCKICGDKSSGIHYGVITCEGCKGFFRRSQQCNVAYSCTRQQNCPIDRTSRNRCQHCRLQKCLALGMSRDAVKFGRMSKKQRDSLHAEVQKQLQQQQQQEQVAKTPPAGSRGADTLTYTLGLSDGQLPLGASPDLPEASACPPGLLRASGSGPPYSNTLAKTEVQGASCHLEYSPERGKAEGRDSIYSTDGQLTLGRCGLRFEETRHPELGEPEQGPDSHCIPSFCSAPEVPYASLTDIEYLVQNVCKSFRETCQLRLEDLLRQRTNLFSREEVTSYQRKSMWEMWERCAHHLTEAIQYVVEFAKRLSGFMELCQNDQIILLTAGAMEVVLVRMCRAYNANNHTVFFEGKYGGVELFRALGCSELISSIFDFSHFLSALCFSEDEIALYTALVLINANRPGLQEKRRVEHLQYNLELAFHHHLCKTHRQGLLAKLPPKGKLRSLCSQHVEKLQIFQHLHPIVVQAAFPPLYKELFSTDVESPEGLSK
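Drosophila S2 cells stably expressing Gal4-DBD/mouse RORγ fusion under metallothionein promoter plus UAS-luciferase; compound 1 h, then 700 uM CuSO4 induction for 20 h at ambient temperature; inhibition read as reduced luminescence.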
GLP-1R inv ag: acts as inverse agonist at human GLP-1 receptor | Potency, µM (series often up to 38.3 µM), inactives show at the top dose activity change, negative = inhibition, hits mostly inhibitors | 410,000 tested, 1.6% active | HEK293 GLP-1R CRE-luciferase, luminescence, 24 h; GLP-1R form is constitutively active | AID 624417 | P43220; further: on the % scale 0 is the no-effect control and ±100 the full control effect; nearly all actives have a fitted effect of over 55% in size
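HEK293 cells stably co-expressing a cAMP-responsive luciferase reporter and constitutively active GLP-1R were seeded, incubated 12 h, then exposed to compounds for 24 h at 37 C. Luminescence was read 12 min after detection reagent; inverse agonists lower signal.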
GLP-1R agonist: activates the human GLP-1 receptor; 380,000 tested, 0.007% active; HEK293 GLP-1R CRE-luciferase, luminescence, 4-6 h; cells express a hypersensitive GLP-1R form; Potency, µM (top dose mostly 45.6 µM), inactives show at the top dose activation, hits mostly activators; AID 624172; further: % of control where 0% means no effect
Gal4-VP16 FLuc: counter-screen for ROR gamma inhibitors: Gal4-VP16 reporter | 310,000 tested, 3.5% active | Drosophila S2 Gal4-VP16 UAS-luciferase, luminescence, 20 h | Potency, µM (highest dose often 53.6 µM), inactives show at the highest dose activity, negative = inhibition, most hits filed as inhibitors;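 further: Gal4-VP16 expression switched on by copper sulfate through the metallothionein promoter; on the % scale 0 is the no-effect control and ±100 the full control effect; nearly all actives have a fitted effect of over 50% in size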
HEK293 tox: cytotoxicity in counter-screen for GLP-1R inverse agonists; HEK293 cAMP-luciferase reporter cells, luminescence, 24 h; Potency, µM (highest dose often 38.3 µM), for inactives: at the highest dose activity change, negative = inhibition, actives largely listed as inhibitors; 410,000 tested, 0.13% active;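 further: loss of luciferase light is scored as toxicity; on the % scale 0 is the no-effect control and ±100 the full control effect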
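Seeding density was 200 cells/uL; after overnight-length (12 h) culture, 23 nL compounds went on for 24 h at 37 °C. Readout used a luciferase detection reagent, luminescence taken after 12 min at room temperature.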
Numbers without * were called inactive; u = inconclusive; x = not tested or not shown; [ ] = dose if it differs, or a comment. The list is not random: actives were taken first. Their share in the collection is about 5.9%. The call rests on the fitted dose curve; in most records, active means well fitted curve in the direction sought with a large enough effect; inconclusive means small, poorly fitted or top-dose-only effect, or another doubt; inactive means no such curve, though single readings can be large; an effect the other way counts as inactive or inconclusive. Potency means the concentration at half of the fitted maximal effect.

SMILES | RORgamma inh | GLP-1R inv ag | GLP-1R agonist | Gal4-VP16 FLuc | HEK293 tox
Fc1ccccc1CN1CCCN(C(=S)Nc2cccc(Cl)c2)C1 | 7.1µM* | u | 9% | u | u
N/C(=N\OC(=O)c1ccc([N+](=O)[O-])cc1Cl)c1ccccn1 | 10µM* | 1.8µM* | -8% | 11µM* | -2%
Cc1cccc(-n2ncc3c(NNC(=O)c4ccccc4Cl)ncnc32)c1 | x | -9% | x | x | -4%
CCC(CC)C(=O)NC1CC(=O)N(c2ccc3c(c2)OCCO3)C1 (configuration not stated) | x | 23% | 2% | x | -2%
CN(C)C(=S)NC(=O)C(c1ccccc1)c1ccccc1 | 1.4µM* | -23% | 1% | u | u
O=S(=O)(c1cccc(C(F)(F)F)c1)N1CCC(Oc2ccc(-n3cnnn3)cc2)CC1 | x | -7% | x | x | 11%
CN(C)c1ccc(/C=N/NC(N)=S)cc1[N+](=O)[O-] | 18µM* | 36% | 14% | u | -28%
Cc1nc([N+](=O)[O-])c(Br)n1CC(=O)c1cccc([N+](=O)[O-])c1 | 1% | u | 7% | -7% | u
CCOCCCNC(=O)/C(C#N)=C/c1ccc(Cl)c([N+](=O)[O-])c1 | 13µM* | 11µM* | -8% | u | u
Fc1ccc(NC(=S)NCc2ccccc2Cl)cc1 | 7.1µM* | u | 2% | 14µM* | u
Cc1nc(NN)c2c3c(sc2n1)COC(C)(C)C3 | 13µM* | 29% | 1% | -21% | 6%
C/C(=C\C(=O)c1ccccc1)Nc1ccc(O)cc1 | u | 46% | 25% | 13% | -14%
COc1ccc(-c2nc(CNC(=O)NC3CCCCC3)c(C)o2)cc1 | x | -1% | x | x | 25%
COc1ccccc1CNc1ccnc(-c2ccccc2C(F)(F)F)n1 | -19% | x | x | 3% | x
COc1cccc(Nc2nc(CN3CCOCC3)nc3sc4c(c23)CCCC4)c1 | 10µM* | u | 2% | u | -2%
Cc1ccc(OCc2cc(C(=O)N(C)C3CCCc4ccccc43)no2)cc1C (configuration not stated) | x | 11µM* | 7% | x | 5%
COc1ccc(OC)c(/C=C(\C#N)c2nc(-c3ccc(F)cc3)cs2)c1 | x | 16% | x | x | 15%
COC(=O)c1sccc1NC(=S)NCc1ccc(Cl)cc1 | 0.79µM* | u | 6% | 1.3µM* | 0%
CN(C)CCCn1c(=O)n(CCc2ccccc2)c(=O)c2c3c(sc21)CCCCC3 | -11% | u | 11% | -17% | 20%
S=C(NCc1ccco1)Nc1cc(-c2ccccc2)[nH]n1 | 6.3µM* | u | 10% | u | u
COc1ccc(-c2csc(CCn3nc(C)cc3C)n2)cc1 | 10µM* | -17% | 15% | u | 0%
COc1ccc(/C=C/c2ccncc2)cc1OC | -20% | 216% | 15% | 3% | -2%
CCc1ccc(/C=N\NC(=O)c2ccc(Br)o2)s1 | 1.6µM* | u | -3% | 5µM* | u
COc1cccc(/C=N/NC(=O)CSc2ccccc2C)c1OC | -13% | -6% | 5% | -14% | -9%
N#C/C(=N\Nc1ccc([N+](=O)[O-])cc1)C(=N)N1CCOCC1 | 3% | 40% | -2% | -24% | u
SMILES | RORgamma inh | GLP-1R inv ag | GLP-1R agonist | Gal4-VP16 FLuc | HEK293 tox
COC(=O)C1=C[C@@H](C(=O)OC)C2C3=C(C(=O)[C@]2(C)NC(=O)c2ccccc2)[C@H](C)n2c(=O)n(-c4ccccc4)c(=O)n2[C@@H]3C1 (some centres not stated) | -21% | x | x | -10% | x
O=C(NC1CCCCC1)C(Cc1ccccc1)NS(=O)(=O)c1cccs1 (configuration not stated) | -9% | 0% | -3% | 3% | -7%
N=c1n(CCN2CCCCC2)c2ccccc2n1CC(=O)c1cccs1 | 16% | 5.6µM* | 2% | 1% | -25%
CCCC[C@@H]1CCCO[C@@](C(=O)NCc2ccccc2)(C(F)(F)F)C1 | -9% | x | x | -4% | x
O=C(NCC1CCCO1)c1csc(Nc2cccc3ccccc23)n1 (configuration not stated) | 11µM* | -20% | -2% | -10% | -4%
Cc1cccc(NC(=O)c2cccc(Cn3cc(Br)c([N+](=O)[O-])n3)c2)c1C | u | 10µM* | 5% | -17% | -15%
O=C(c1nc(-c2ccc(Cl)cc2)n2c1CCCCC2)N1CCN(c2ccc(F)cc2)CC1 | x | 10µM* | x | x | -14%
CCNC(=S)NNC(=O)C1CCCCC1 | 13µM* | -21% | 4% | u | 2%
COc1ccc(OC)c(-c2noc(CSc3nnc(Cc4ccccc4)n3-c3cccc(C)c3)n2)c1 | x | -24% | x | x | -3%
COc1ccc(-c2ccc([C@H]3[C@H]4C=CC[C@@H](C)[C@@H]4C(=O)N3Cc3ccccc3)c(F)c2)cc1C | -15% | 4.5µM* | 3% | 5% | 4%
COc1ccccc1N=NC1C(=O)N(C(N)=S)N=C1C (configuration not stated) | u | u | 0% | 3.2µM* | u
CC1(C)CC(=O)C2=C(C1)N(Cc1ccccc1)C(=O)C2(NC(=O)C(C)(C)C)C(F)(F)F (configuration not stated) | 11µM* | -8% | 6% | 2% | 9%
Cc1snc(SCC(=O)N/N=C(\N)COc2cccc(C(F)(F)F)c2)c1C#N | 5µM* | 6% | -3% | 6.3µM* | 3%
S=C(NC1CC2CCC1C2)N1CCN(c2cccc(Cl)c2)CC1 (configuration not stated) | 22µM* | u | 8% | -14% | 1%
CO[C@H]1COC(=O)C/C=C\[C@@H](C)[C@H](OC)COC(=O)CCC[C@@H]1C | 14%[10 µM] | x | x | -15%[10 µM] | x
COc1ccc(-c2noc(C3CC(=O)N(c4ccc5c(c4)OCCO5)C3)n2)c(OC)c1 (configuration not stated) | x | 15% | x | x | 11%
COc1ccc(/C=C/c2nc3ccccc3n2Cc2ccc(OC)c(OC)c2)cc1 | 13µM* | u | 11% | u | 3%
O=C(Nc1nc2ccc(Cl)cc2s1)C1CC1 | x | u | 2% | x | -5%
CCOc1ccc2c(c1)C(=NNC(=O)c1ccncc1)c1cc(OCC)ccc1-2 | 1.1µM* | 4% | 7% | 0.89µM* | u
CC[C@H](C)[C@H](NC(=O)[C@H](CO)NC(=O)[C@H](CC(C)C)NC(=O)[C@H](CO)NC(=O)[C@@H]1CCCN1C(=O)[C@H](CC(N)=O)NC(=O)[C@@H](N)CC(=O)O)C(=O)N[C@@H](CC(=O)O)C(=O)N[C@@H](CC(C)C)C(=O)N[C@H](C(=O)N[C@@H](Cc1ccccc1)C(=O)N[C@@H](Cc1cnc[nH]1)C(=O)N[C@@H](CC(C)C)C(=O)N[C@@H](CC(C)C)C(=O)N[C@@H](CCCNC(=N)N)C(=O)N[C@H](C(=O)N[C@@H](CC(C)C)C(=O)N[C@@H](CC(C)C)C(=O)N[C@@H](CCC(=O)O)C(=O)N[C@@H](CC(C)C)C(=O)N[C@@H](C)C(=O)N[C@@H](CCCNC(=N)N)C(=O)N[C@H](C(=O)N[C@@H](CCC(N)=O)C(=O)N[C@@H](CO)C(=O)N[C@@H](CCC(N)=O)C(=O)N[C@@H](CCCNC(=N)N)C(=O)N[C@@H](CCC(=O)O)C(=O)N[C@@H](CCCNC(=N)N)C(=O)N[C@@H](C)C(=O)N[C@@H](CCC(=O)O)C(=O)N[C@@H](CCC(N)=O)C(=O)N[C@@H](CC(N)=O)C(=O)N[C@@H](CCCNC(=N)N)C(=O)N[C@H](C(=O)N[C@H](C(=O)N[C@@H](Cc1ccccc1)C(=O)N[C@@H](CC(=O)O)C(=O)N[C@@H](CO)C(=O)N[C@H](C(N)=O)C(C)C)[C@@H](C)CC)[C@@H](C)CC)[C@@H](C)O)[C@@H](C)O)[C@@H](C)O | 0% | x | x | -13% | x
COc1ccc(C(=O)Nn2c(SCC(=O)NC3CCCCC3)nc3ccccc3c2=O)cc1 | u | -16% | -15% | 13µM* | 11%
NC(=O)c1ccccc1N/C=C/C(=O)c1cccs1 | u | u | -14% | 11% | -5%
COc1cccc(-c2nnc(NC(=O)c3ccccc3Br)o2)c1 | 5µM* | -19% | -4% | 3.2µM* | -1%
O=C(Nc1ccc(C(=O)OCc2cc(=O)n3c4c(sc3n2)CCCC4)cc1)c1ccccc1 | x | 8% | x | x | 1%

Assay outcomes as filed in PubChem.
